KB-3-1 cytotox = KB-3-1 parental cell cytotoxicity; 400,000 compounds, 1.4% hits; KB-3-1 viability, CellTiter-Glo ATP luminescence, 72 h; Potency, µM (titrated, usually from 46.1 µM), usual class: cytotoxic; AID 1347075; further: potency means the concentration at half of the fitted maximal effect; on the % scale 0 is the no-effect control and ±100 the full control effect; nearly all actives have a fitted effect of over 60% in size
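Parental KB-3-1 viability, qHTS format: 72 h compound exposure, 37 °C; CellTiter-Glo; media-only wells and DMSO plates as controls; concentration-effect fits on corrected data.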
MCF10A rereplic = induces DNA re-replication in MCF 10a normal breast cells. MCF 10A DNA re-replication, Hoechst nuclear intensity, 48 h. Potency, µM (titrated, usually from 46.1 µM), for the others: at the top dose activity, positive = re-replication, actives largely listed as activators. 350,000 compounds, 2.9% hits; further: potency means the concentration at half of the fitted maximal effect; % of control where 0% means no effect; nearly all actives have a fitted effect of over 50% in size
KB-V1 cytotox = KB-V1 MDR subline cytotoxicity. KB-V1 MDR cells viability, CellTiter-Glo, 72 h. Potency, µM (series often up to 46.1 µM), most hits filed as cytotoxic. 400,000 compounds, 3.4% hits; further: potency means the concentration at half of the fitted maximal effect; on the % scale 0 is the no-effect control and ±100 the full control effect; nearly all actives have a fitted effect of over 60% in size
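KB-V1 MDR subline cells in DMEM (phenol-red free, 10% FBS) exposed to compounds in qHTS concentration series for 72 h at 37 degrees C. Viability read by CellTiter-Glo luminescence; concentration-effect curves fitted after normalization and correction.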
SW480 rerep = inducers of DNA re-replication in SW480 colon cancer cells; SW480 DNA re-replication, Hoechst DNA content imaging, 48 h; Potency, µM (titrated, usually from 46.1 µM), for inactives: top-dose re-replication activation, most hits filed as activators; 340,000 compounds, 1.8% hits; AID 624297; further: potency means the concentration at half of the fitted maximal effect; % of control where 0% means no effect; nearly all actives have a fitted effect of over 55% in size
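Cells (250 per well) received 23 nL compound or DMSO by pin tool and were kept 48 hr at 37 C, 5% CO2. Nuclei were then stained with Hoechst for 40 min and scanned for DNA content.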
D3 antag = antagonists of human D3 dopamine receptor. P35462. D3R cells, DiscoveRx beta-arrestin luminescence, antagonist mode; stronger effect = lower value. 360,000 compounds, 2.5% hits. max response, negative = inhibition, %; in the data active means max response below about -50%; inconclusive means no clear call, values can overlap the other calls; further: on the % scale 0 is the no-effect control and ±100 the full control effect
Target sequence (P35462 whole entry, looked up): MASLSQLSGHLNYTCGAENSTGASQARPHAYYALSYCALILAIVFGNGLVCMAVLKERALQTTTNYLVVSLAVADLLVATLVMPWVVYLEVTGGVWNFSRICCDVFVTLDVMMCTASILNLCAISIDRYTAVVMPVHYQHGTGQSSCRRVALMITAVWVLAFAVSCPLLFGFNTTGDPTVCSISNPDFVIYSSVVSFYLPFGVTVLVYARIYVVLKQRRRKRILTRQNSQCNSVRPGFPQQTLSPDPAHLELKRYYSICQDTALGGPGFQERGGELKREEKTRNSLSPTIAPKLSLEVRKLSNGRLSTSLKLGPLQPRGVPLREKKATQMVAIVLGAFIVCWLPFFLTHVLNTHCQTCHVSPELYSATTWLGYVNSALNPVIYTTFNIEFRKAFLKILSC
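Cells plated overnight at 1500 cells/well, then exposed to library compounds with dopamine controls for 90 minutes at 37 degrees C. DiscoveRx reagent added for 30–60 minutes at room temperature; luminescence read, quantitative HTS format.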
DRD3 agonist = agonists of human D3 dopamine receptor; D3R DiscoveRx beta-arrestin cells, luminescence, 90 min; max activation, %; 410,000 compounds, 0.58% hits; AID 652048; in the data active means max activation above about 30%; further: 0% is about no effect
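Agonist-mode cell screen: cells plated at 1500/well and incubated overnight at 37 °C, then exposed to library compounds for 90 min at 37 °C. Detection reagent was added for 30–60 min at room temperature, and luminescence was read.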
The depositor's hits bear a star; i = inactive; ? = inconclusive; . = no result shown; [ ] = another dose, or the depositor's remark. Shown are actives, neighbours in structure and some others; about 8.9% of the full set was active somewhere. Unless noted, the call rests on the fitted dose curve; in most records, active means well fitted curve in the direction sought with a large enough effect; inconclusive means small, poorly fitted or top-dose-only effect, or another doubt; inactive means no such curve, though single readings can be large; an effect the other way counts as inactive or inconclusive.

SMILES	KB-3-1 cytotox	MCF10A rereplic	KB-V1 cytotox	SW480 rerep	D3 antag	DRD3 agonist
CCn1c(=O)n(CC)c2cc(S(=O)(=O)N3CCc4ccccc43)ccc21	?	2.3%	2.31µM*	-4.9%	-19.1	0.9
COc1cccc(CNS(=O)(=O)c2ccc(-c3cc(C(F)(F)F)on3)s2)c1	.	.	.	.	.	-0.1
Cc1ccc(Sc2ccc(N3CCC(C(=O)Nc4ccc(Cl)cc4)CC3)nn2)cc1	i	.	i	.	.	4.6
COc1cccc(-c2nnc(NC(=O)c3ccc(S(=O)(=O)N4CCOCC4)cc3)o2)c1	5.8µM*	17.6%	?	?	?	-0.7
COc1ccc(N(C(=O)c2ccccc2C)S(=O)(=O)c2cccs2)cc1	0.82µM*	1.16µM*	1.3µM*	2.59µM*	?	-2.9
Cc1cccc(NC(=O)CCc2c(C)nc3nc(CNC(=O)c4cccc(F)c4)nn3c2C)c1	i	.	i	.	.	2.5
COCCN(C(=O)COC(=O)c1cnc(C)cn1)c1c(N)n(Cc2ccccc2)c(=O)[nH]c1=O	i	1.1%	i	-481.5%	-77.1*	-12.9
CCc1ccccc1NC(=O)CN(c1cc(C(F)(F)F)ccc1Cl)S(=O)(=O)c1ccccc1	i	.	i	.	.	-2.1
COc1ccc(C(=O)NC(=S)Nc2cccnc2)cc1[N+](=O)[O-]	i	1.8%	i	-0.2%	0.0	-15.6
Cc1ccc(C(=O)Nc2nc(C)c(C(=O)Nc3ccc4c(c3)CCC4)s2)cc1	20.6µM*	1.03µM*	2.91µM*	5.8µM*	-2.4	1.9
c1ccc2c(c1)OCc1cn[nH]c1-2	i	9.3%	i	?	-12.5	-0.6
O=C(c1cc(F)c(F)c(F)c1F)N1CCN(Cc2ccc3c(c2)OCO3)CC1	i	1.3%	i	-15.0%	8.6	-2.9
CCn1c(COc2ccccc2C)nnc1SCC(=O)OC	i	1.4%	i	-2.4%	12.0	0.9
CC(C)NC[C@H](O)COc1ccc(CC(N)=O)cc1	i	-22.3%	i	-3.9%	.	.
CCCCCCCCNC(=S)NCCN1CCCCC1	i	11.6µM*	?	?	-22.9	-7.2
COc1ccc(/C=C/C(=O)c2ccc(C)c([N+](=O)[O-])c2)cc1O	?	?	?	?	-23.8	-6.0
Cc1cccc2cc(CN(CC3CCCO3)C(=S)Nc3ccccc3)c(=O)[nH]c12 (centres undefined)	i	?	3.66µM*	16.5%	7.3	-10.9
Cn1cccc1/C=N\NC(=O)C1COc2ccc(C(C)(C)C)cc2O1 (centres undefined)	i	-6.6%	i	-4.7%	13.0	11.7
O=C(Nc1ccc(Cl)c(Cl)c1)c1ccc(Cl)c(Cl)c1	i	0.3%	i	0.0%	90.9	5.1
COc1ccc(CCNC(=O)c2cc(-c3ccc(C)cc3)nc3n[nH]c(-c4ccccc4)c23)cc1OC	i	.	?	.	.	73.7*
Cn1ncc2c(Nc3ccc4ccccc4c3)ncnc21	i	?	?	16.4µM*	27.7	17.7
CCN(CC(=O)Nc1ccc([N+](=O)[O-])cc1OC)c1ccccc1	i	-5.2%	?	-1.3%	-67.9*	-2.1
OC(COc1cccc2ccccc12)CN1CCOCC1 (centres undefined)	i	-0.1%	i	0.0%	-18.3	-10.3
CCc1ccc(Nc2nc(-c3cc4cccc(OC)c4oc3=O)c(CC)s2)cc1	.	.	.	.	.	50.2*
COc1ccccc1N1CCN(Cc2ccco2)CC1	i	1.6%	i	2.9%	-76.1*	-9.4
SMILES	KB-3-1 cytotox	MCF10A rereplic	KB-V1 cytotox	SW480 rerep	D3 antag	DRD3 agonist
COc1ccc(Nc2nc(-c3ccccc3)nc3ccccc23)c(OC)c1	i	?	i	?	135.9	-5.5
Cc1nn(C)c(C)c1/C=N/NC(=O)c1csc2ccccc12	i	-17.9%	i	-5.8%[9.22 µM]	-14.9	-2.4
Cn1nc(-c2ccccc2)c(CSc2ccccc2Cl)c1Cl	?	7.31µM*	11.6µM*	5.8µM*	-9.2	-11.9
CCOC(=O)CSC1=NC(=O)/C(=C\c2ccc(OC(C)=O)cc2)S1	?	2.59µM*	?	?	-20.8	-4.3
Cc1ccc(C(=O)N2CCN3C(=O)c4ccccc4C23c2ccc(Cl)cc2)cc1 (centres undefined)	i	?	i	?	-23.7	-10.8
Cc1nc(NC(C)C)c2cnn(CCc3ccccc3)c2n1	i	20.6µM*	?	3.8%	5.6	5.5
COc1ccc(N2CCN(C(=O)Cn3cnc4sc(C)c(S(=O)(=O)N5CCCCC5)c4c3=O)CC2)cc1	i	.	i	.	.	3.8
COc1cc(OC)nc(Nc2nc(C(N)c3ccccc3)cs2)n1 (centres undefined)	i	.	i	.	10.5	3.3
Clc1ccc2nc(-c3ccc4c(c3)OCO4)cn2c1	?	?	?	23.1µM*	17.6	2.5
Cc1ccc(C(=O)c2cn(Cc3cc(C)ccc3C)c3nc(C)ccc3c2=O)cc1	i	.	?	.	.	20.8
CC(C)(CNCc1ccccc1)NS(=O)(=O)c1ccc(Cl)cc1	i	1.0%	i	-0.4%	-56.7*	-9.8
Cc1ccc2[nH]cc(C(O)c3c[nH]c4ccc(C)cc34)c2c1	i	.	i	.	.	.
CCCN1CCc2c(sc3nc(SC)n(-c4ccccc4)c(=O)c23)C1	i	18.4µM*	i	?	46.3	2.0
CN(C)CCNc1nc2c(c(=O)[nH]c(=O)n2C)n1CCCc1ccccc1	i	10.4%	i	-13.2%	-76.1*	5.1
COc1ccc(C2c3c(n(C)c4ccccc34)C(=O)N2CC(=O)Nc2ccc(Cl)cc2)cc1 (centres undefined)	i	.	i	.	.	-17.8
Cc1ccc(Oc2nc3c(c(=O)n(Cc4ccccc4)c(=O)n3C)n2C)cc1C	i	.	?	.	.	35.2*
Cc1cc(C)c(C#N)c(N2CCN(Cc3ccc4c(c3)OCO4)CC2)n1	i	15.2%	?	0.8%	-56.8*	-20.0
O=C(CSc1nnc(Cc2cccs2)n1Cc1ccco1)Nc1cccc(Cl)c1	i	6.51µM*	?	-2.5%	3.9	0.1
CC(C)Cn1c(N)c(C(=O)COC(=O)c2ccc(Br)cc2)c(=O)n(C)c1=O	14.6µM*	4.2%	i	1.4%	-25.7	-3.7
Cc1cccc(-n2ccnc2SCC(=O)Nc2cccc3ccccc23)c1	i	.	i	.	.	0.5
CCOC(=O)c1cnc(SCc2cccc3ccccc23)nc1N	?	14.8%	18.4µM*	-4.1%	-18.8	7.6

Screening data deposited in PubChem BioAssay by National Center for Advancing Translational Sciences (NCATS).
